Results taken from paper PMC7826789 (International Journal of Molecular Sciences, 2021).

What was measured:
Conditions in all cases: Compound Concentration (nM):1000
MAST1 = tested on: MAST1
MEK1 = tested on: T1, MEK1
T1 construct: gene MAP2K1

MEK2 = tested on: T2, MEK2
T2 construct: gene MAP2K2

MEK3 = tested on: T3, MEK3
T3 construct: gene MAP2K3

MEK4 = tested on: T4, MEK4
T4 construct: gene MAP2K4

MEK5 = tested on: T5, MEK5
T5 construct: gene MAP2K5

MEK6 = tested on: T6, MEK6
T6 construct: gene MAP2K6

MELK = tested on: MELK
MERTK = tested on: MERTK
MET(M1250T) = tested on: MET(M1250T)
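Also: KINOMEscan scanMAX binding as percent activity remaining versus control; lower means stronger binding.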

Compound	Percent Control (MAST1) [%]	Percent Control (MEK1) [%]	Percent Control (MEK2) [%]	Percent Control (MEK3) [%]	Percent Control (MEK4) [%]	Percent Control (MEK5) [%]	Percent Control (MEK6) [%]	Percent Control (MELK) [%]	Percent Control (MERTK) [%]	Percent Control (MET(M1250T)) [%]
Cl.O=S1CCN(Cc2ccc(-c3ccc4ncnc(Nc5ccc(OCc6ccccc6)c(F)c5)c4c3)o2)CC1 [GW576924A]	65	83	93	100	98	12	91	95	60	100
COc1ccc2[nH]c3c4[nH]c5ccc(OC)cc5c4c4c(c3c2c1)C(=O)NC4=O [GW296115X]	45	70	59	46	91	0.7	97	43	19	88
COc1cc(C=NNc2ncnc3c2cnn3-c2ccccc2)ccc1O [GW513184X]	83	76	82	100	100	4.6	100	93	93	21
NS(=O)(=O)c1ccc(N/N=C2\C(=O)Nc3ccc(C(=O)NCc4ccncc4)cc32)cc1 [GW300657X]	33	100	100	41	87	48	79	35	69	82
CCS(=O)(=O)c1ccc(OC)c(Nc2ncc(-c3cccc(F)c3)o2)c1 [GW621970X]	93	93	92	76	100	4.1	82	86	67	100
NS(=O)(=O)c1ccc(N/N=C2\C(=O)Nc3ccc(C(=O)NCCc4c[nH]cn4)cc32)cc1 [GW300660X]	100	93	90	39	100	39	96	15	100	100
O=C1Nc2ccc(C(=O)c3ccco3)cc2C1=Cc1cc(Cl)c(O)c(Cl)c1 [GW406108X]	64	76	91	16	32	72	72	78	100	59
CCc1ccc(Oc2nccc(-c3c(-c4ccc(F)cc4)ncn3C3CCNCC3)n2)cc1 [SB-242719]	81	93	91	78	100	100	100	88	100	100
C[C@@H](Oc1cc(-n2cnc3ccc(OC4CCN(C)CC4)cc32)sc1C(N)=O)c1ccccc1Cl [GSK579289A]	52	94	96	86	98	51	84	70	84	68
Nc1ncnc2occ(-c3ccc(NC(=O)Nc4cc(C(F)(F)F)ccc4F)cc3)c12 [GW770249X]	100	98	100	100	100	21	100	53	1.4	49
NS(=O)(=O)c1ccc(Nc2ncc(-c3ccccc3)o2)cc1 [GW572399X]	100	100	100	30	86	59	65	100	100	100
COc1ccc2c(-c3ccnc(Nc4cccc(OC(F)(F)F)c4)n3)cnn2n1 [GW810372X]	56	100	100	30	82	72	78	96	100	100
CCS(=O)(=O)c1ccc(OC)c(Nc2ncc(-c3cccc(OC)c3)o2)c1 [GW580509X]	93	100	100	78	100	4.6	92	100	72	100
COc1cc(C)c(N(C)C(=O)CN(C)C)cc1Nc1nc(Nc2cccc(F)c2C(N)=O)c2cc[nH]c2n1 [GSK2219385]	44	100	100	91	94	85	100	100	87	100
COc1cccc(-n2ncc3c(N/N=C/c4ccncc4)ncnc32)c1 [GW784752X]	76	98	96	79	97	2.3	87	100	86	46
CN(C)c1cc2c(Nc3ccc4c(cnn4Cc4ccccc4)c3)ncnc2cn1 [GW282974X]	77	48	50	83	89	0	84	90	96	75
CN(C)CCNC(=O)Nc1ccc(N(C)c2ccnc(Nc3ccc(CS(C)(=O)=O)cc3)n2)cc1.Cl [GW830900A]	57	86	77	58	75	1.9	100	56	91	22
CC(C)COC(=O)c1ccc2c(c1)/C(=C/Nc1ccc(S(N)(=O)=O)cc1)C(=O)N2 [GW416981X]	100	95	92	68	100	21	83	6.4	100	92
COc1ccc2cc(-c3c(-c4ccncc4)nc(-c4ccc(S(C)(=O)=O)cc4C)n3C)ccc2c1 [SB-633825]	68	85	80	70	72	61	100	84	82	76
C/C(Nc1ccc(S(N)(=O)=O)cc1)=C1/C(=O)Nc2ccccc21 [GW335962X]	77	75	81	76	39	70	74	87	100	91

Compound	Percent Control (MAST1) [%]	Percent Control (MEK1) [%]	Percent Control (MEK2) [%]	Percent Control (MEK3) [%]	Percent Control (MEK4) [%]	Percent Control (MEK5) [%]	Percent Control (MEK6) [%]	Percent Control (MELK) [%]	Percent Control (MERTK) [%]	Percent Control (MET(M1250T)) [%]
Cl.O=C(Nc1ccc(Oc2ccc3[nH]c(NC(=O)c4ccco4)nc3c2)cc1)Nc1cc(C(F)(F)F)ccc1F [GW683134A]	98	96	99	83	100	19	73	82	0.2	27
COc1cc2ncnc(Nc3ccc4c(cnn4Cc4ccccc4)c3)c2cc1OC.Cl [GW282449A]	100	37	50	100	100	0	97	100	83	100
CC1=C(C(=O)Nc2ccc3[nH]ncc3c2)C(c2ccc(Cl)c(Cl)c2)CC(=O)N1 (stereo not shown) [GSK299115A]	72	73	69	77	89	79	84	88	100	95
CN1CCN(C(=O)c2ccc(NC(=O)Nc3ccc(N(C)c4ccnc(Nc5ccc(CS(C)(=O)=O)cc5)n4)cc3)cc2)CC1.Cl [GW830263A]	61	33	40	14	6	0.1	82	81	56	2.2
COc1cccc(-c2c[nH]c3c(N/N=C/c4ccncc4)ncnc23)c1 [GW814408X]	100	95	80	77	100	0.1	100	79	94	54
CC1=C(C(=O)Nc2ccc3[nH]ncc3c2)C(c2ccc3ccccc3c2)CC(=O)N1 (stereo not shown) [GSK270822A]	87	79	74	69	82	70	92	100	100	32
O=C(Nc1n[nH]c2nc(-c3ccc(O)cc3)c(Br)cc12)C1CC1 [SB-725317]	84	100	100	75	100	28	98	100	100	100
CCn1c(-c2nonc2N)nc2c(C#CC(C)(C)O)nc(OCCNC)cc21.Cl [GSK949675]	51	100	100	40	100	100	80	45	80	100
COc1ccccc1-c1cc(/C=C2\C(=O)Nc3ncc(Br)cc32)cc(Br)c1O [GW442130X]	85	74	82	72	86	64	76	94	95	96
Cc1cc(O)cc(C)c1/C=C/c1cncc(C(N)=O)c1 [GW435821X]	100	81	89	100	100	5.3	100	95	100	100
Cl.O=C(O[C@H]1CN[C@H](C#Cc2cc3ncnc(Nc4ccc5c(cnn5Cc5ccccc5)c4)c3s2)C1)N1CCOCC1 [GSK200398A]	44	69	79	78	97	0.4	71	86	100	86
COc1cc(/C=N/Nc2ncnc3[nH]ncc23)ccc1O [GW578748X]	78	78	83	79	94	0.5	83	15	100	84
NS(=O)(=O)c1ccc(N/N=C2\C(=O)Nc3ccc(-c4cnco4)cc32)cc1 [GW276655]	75	91	92	52	84	70	72	97	60	63
Cl.O=C(Nc1ccc(Oc2ccc3[nH]c(NC(=O)c4ccccc4)nc3c2)cc1)Nc1cc(C(F)(F)F)ccc1F [GW709042A]	99	80	98	91	100	51	86	68	8.2	78
Cl.c1ccc(Cc2nc3ccc(Nc4ncnc5ccccc45)cc3[nH]2)cc1 [GR269666A]	100	100	100	100	100	2.6	92	100	100	100
NS(=O)(=O)c1ccc(N/N=C2\C(=O)Nc3ccc(Cl)cc32)cc1 [GW280670X]	100	98	100	100	100	100	99	100	100	100
COC(=O)Nc1nc2ccc(Oc3ccc(NC(=O)Nc4cc(C(F)(F)F)ccc4F)cc3)cc2s1.Cl [GW693917A]	41	76	78	100	96	15	98	72	6.9	19
COc1ccc(COc2ccc(Cc3cnc(N)nc3N)cc2OC)cc1 [GW632580X]	93	90	90	93	100	97	100	100	100	100
COc1cc(N2CCN(C(C)C)CC2)ccc1Nc1nc(Nc2ccc(F)cc2C(=O)NC[C@@H](O)CO)c2cc[nH]c2n1 [GSK1392956A]	43	100	100	23	77	96	67	57	77	78
COc1cc2ncn(-c3cc(O[C@H](C)c4ccccc4Cl)c(C(N)=O)s3)c2cc1OC [GSK237701A]	96	90	90	100	91	59	84	81	28	81
